ChEMBL document CHEMBL3988442, “University of Dundee, Small-Polar-MMV Screening Library” (2021)

Biological target: T1, Arginase-2, mitochondrial (Homo sapiens) (UniProt P78540)
T1 sequence (whole entry): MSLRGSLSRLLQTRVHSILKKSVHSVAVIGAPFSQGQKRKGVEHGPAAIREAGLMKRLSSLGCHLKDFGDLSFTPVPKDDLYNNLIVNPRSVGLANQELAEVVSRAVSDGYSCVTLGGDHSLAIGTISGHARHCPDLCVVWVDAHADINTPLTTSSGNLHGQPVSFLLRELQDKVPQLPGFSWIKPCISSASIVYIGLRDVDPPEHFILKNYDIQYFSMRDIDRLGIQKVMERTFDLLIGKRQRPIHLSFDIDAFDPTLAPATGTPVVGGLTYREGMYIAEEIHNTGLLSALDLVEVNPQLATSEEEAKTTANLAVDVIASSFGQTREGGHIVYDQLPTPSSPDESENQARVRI
Experiment: in vitro enzyme assay to detect the production of urea directly proportional to the activity of Arginase II
Type: functional
Parameters: scale not given: in the data most compounds retested in dose-response had high values
Conditions: 30 µM

SMILES | Percent Effect
CN(C)c1ncccc1CNC(=O)N(Cc1ccccc1F)C1CC1 | 8.11%
COc1ccccc1Oc1ncccc1CNC(=O)[C@@H](N)[C@@H](C)O | 3.78%
O=C(NC1CC1)[C@@H]1CCO[C@@H]2CCN(CCc3ccccc3)C[C@@H]21 | 10.3%
Cc1nn(CCO)c(C)c1CNC1CCOc2ccccc21 (stereo not given) | -9.19%
O=C(O)C1CCN(C(=O)Cn2ccc3c(Cl)cccc32)CC1 | 10.3%
Cc1cc(C)n(C2CN(Cc3noc(C4CC4)n3)C2)n1 | 8.11%
COc1ncccc1CNC(=O)N(Cc1ccccc1F)C1CC1 | 5.95%
COc1ccc(CNCc2nnc3n2CC(C(F)(F)F)CC3)cc1 (stereo not given) | 9.19%
CCCc1n[nH]cc1C(=O)NCC1COc2cc(OC)ccc2C1 (stereo not given) | 8.11%
Cc1ccc(C(=O)N(CCC#N)Cc2ccccn2)cc1C | 3.78%
O=C(NCc1ccncc1)N(Cc1ccc(F)cc1F)C1CC1 | 3.78%
Cn1cc(CC2CCN(C(=O)NCCCc3ccc(O)cc3)C2)cn1 (stereo not given) | 7.03%
OC(COc1ccccc1)CN1CCN(c2nccs2)CC1 (stereo not given) | 4.87%
CC1CCN(S(=O)(=O)c2cccn(CC(=O)NC(C)(C)C)c2=O)CC1 | 8.11%
OC(CN(Cc1ccccc1)Cc1cscn1)c1cccs1 (stereo not given) | 8.11%
COCc1csc(NC(=O)N2CCC(Cc3cnn(C)c3)C2)n1 (stereo not given) | 2.7%
COc1ccc(C)cc1C(C(=O)O)N1CCN(Cc2ccccn2)CC1 (stereo not given) | 4.87%
Cc1nsc(N2CCCN(C(=O)NCc3cc(C)on3)CC2)n1 | 8.11%
Cc1ncsc1C(=O)N1CCCC(c2nccn2Cc2cscn2)C1 (stereo not given) | 10.3%
O=C(Cn1nc2c(cc1=O)CCCC2)NC(Cc1ccccc1)C(=O)O (stereo not given) | -13.5%
